Compound activity as filed in PubChem BioAssay.
Only some compounds are listed: those with a hit (about 4.6% of all), similar ones and a draw of the others.
D1 agonist = agonists of human D1 dopamine receptor; P21728; HEK293 T-REx D1 cells, calcium flux, agonist mode; activation, % at 2 µM; 360,000 tested, 1% active; AID 504660; further: 0% is about no effect
Target sequence (P21728 whole entry, looked up): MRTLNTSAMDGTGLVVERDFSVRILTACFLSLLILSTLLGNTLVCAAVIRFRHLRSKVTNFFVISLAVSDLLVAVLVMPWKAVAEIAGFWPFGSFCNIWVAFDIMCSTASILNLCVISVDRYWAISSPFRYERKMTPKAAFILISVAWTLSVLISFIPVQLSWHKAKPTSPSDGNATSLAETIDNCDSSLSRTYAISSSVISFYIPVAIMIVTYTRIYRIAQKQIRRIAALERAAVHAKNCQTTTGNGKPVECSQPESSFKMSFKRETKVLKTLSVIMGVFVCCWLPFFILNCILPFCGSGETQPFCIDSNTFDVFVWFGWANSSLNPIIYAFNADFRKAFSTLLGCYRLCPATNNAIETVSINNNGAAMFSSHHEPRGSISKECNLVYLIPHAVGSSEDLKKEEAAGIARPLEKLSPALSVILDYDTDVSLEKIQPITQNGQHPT
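Agonism was scored from calcium flux recorded over 180 s (1 read/s) after pintool compound addition, following a 10-cycle baseline. Cells were inducible force-coupled HEK293 TREx D1, plated overnight at 30 C and loaded with no-wash calcium dye.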
D1 potentiator = enhances dopamine response at the human D1 receptor | P21728 | HEK293 TREx D1 cells, calcium flux, dopamine EC20 potentiation | potentiation, % at 10 µM | 360,000 tested, 0.036% active | AID 504651; in the data active means potentiation above about 30%; further: 0% is about no effect
TRHR ag = TRH receptor (human) agonism. TRHR cells, calcium flux fluo-8, FDSS agonist mode. 360,000 tested, 0.18% active. activation, % at 2 µM. P34981; further: 0% is about no effect
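Fluo-8-loaded TRHR cells; 10 s baseline, compound added, kinetic Ca2+ fluorescence read 1/s, agonist mode.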
D1 antagonist = antagonists of human D1 dopamine receptor; 360,000 tested, 3.2% active; activity change, negative = inhibition, % at 10 µM; AID 504652; HEK293 TREx D1 cells, calcium flux, dopamine EC80; hits give low values; in the data active means activity change below about -30%; further: on the % scale 0 is the no-effect control and ±100 the full control effect
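Inducible Hek293 Trex D1 cells (tetracycline, overnight, 30 C). Calcium dye 30–90 min RT. Antagonist mode: EC80 dopamine added after 180 s compound read.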
TRHR PAM = TRH receptor (human) allosteric enhancement; enhancement, % at 2 µM; TRHR cells, fluo-8 calcium fluorescence, EC20 TRH enhancement; AID 493056; 360,000 tested, 0.66% active; in the data active means enhancement above about 30%; further: 0% is about no effect
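TRHR-expressing cells loaded with fluo-8 calcium dye were read kinetically (ex 480/em 530) during compound addition, then stimulated with an EC20 of TRH (10 nM final). Enhancement of the Gq-mediated intracellular calcium response was scored.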
The depositor's hits bear a star; x = not tested or not shown. Unless noted, no stated cut-off is given here; in the data, active means activation above about 30%; inactive means the rest.

SMILES | D1 agonist | D1 potentiator | TRHR ag | D1 antagonist | TRHR PAM
COc1ccc(NS(=O)(=O)c2ccc(OC)c(NC(=O)CNC(=O)c3ccc(OC)cc3)c2)cc1 | 2 | -7 | 0 | -5 | -4
Cc1ccc(NC(=O)C(=S)NCc2ccco2)cc1 | 5 | -8 | 0 | 5 | -7
Cc1cc2c(s1)c1c(C)nn(Cc3ccc(F)cc3)c(=O)c1n2C | 3 | 3 | -1 | -3 | -2
CCNC(=S)N1CCN(S(=O)(=O)/C=C/c2ccccc2)CC1 | 0 | -1 | -1 | 5 | 40*
COc1ccccc1NC(=O)C(Cc1ccccc1)NS(=O)(=O)c1cccc2nsnc12 (configuration not stated) | 0 | 3 | -1 | 0 | -1
CCOC(=O)c1sc(NC(=O)c2cccc(S(=O)(=O)N(CC)CC)c2)cc1C | 1 | -5 | 5 | -17 | -3
Cc1cc(C)cc(NC(=O)CCc2nnc3n(C)c(=O)c4sccc4n23)c1 | -1 | 3 | 0 | -46* | -2
COc1ccc(S(=O)(=O)N(CCc2ccccc2)CC(=O)N2CCOCC2)cc1 | 1 | -4 | -1 | -74* | 1
CCOCCCN1C(=O)CN(C2CCCCCC2)C(=O)C1c1ccc(OC(C)C)c(OC)c1 (configuration not stated) | -4 | -2 | -1 | -38* | -1
Cc1ccc(COc2ccc3c(c2)OCO3)cc1 | 4 | -8 | 0 | -11 | 8
COc1cccc(CNC(=O)CCc2c(C)nn(-c3ccc(N4CCCC4)nn3)c2C)c1 | 0 | -6 | 0 | -40* | 11
Cc1ccc(NC(=S)NCCSc2ccc(Cl)cc2)c(C)c1 | 22 | -6 | -1 | -33* | 8
Cc1cc(CNC(=O)C2CCC(=O)N(CCc3cccc(F)c3)C2)nn1C (configuration not stated) | 2 | -1 | 1 | 1 | 8
O=C1OC(C(=O)Nc2nccs2)Cc2ccccc21 (configuration not stated) | 1 | 1 | 1 | -40* | -5
O=C(CCN1CCN(c2ccccc2F)CC1)Nc1cccc(F)c1 | 10 | -6 | 0 | -43* | 5
CCOc1ccc(-n2c(Cc3ccccc3)nnc2SCc2nc(-c3ccccc3C)no2)cc1 | 32* | -1 | 5 | -1 | -14
Cc1nc(CS(=O)(=O)c2ccccn2)sc1C(=O)NNC(=O)c1ccccc1 | 1 | -6 | 0 | -32* | -1
CCCCCCCNC(=O)C1(CC2CC(c3cccc(Br)c3)=NO2)CCNCC1 (configuration not stated) | 8 | 0 | 1 | 3 | 2
Cc1ccc(OCCNC(=O)c2cccc(S(=O)(=O)NCc3ccccc3)c2)cc1 | 41* | -2 | 0 | -35* | 8
COc1cc(C)c(CN2CCC(Cc3ccccc3)CC2)cc1C | 1 | -8 | 1 | -10 | 5
COc1cccc(C(=O)N(c2ccc(C)cc2)C2C=CS(=O)(=O)C2)c1 (configuration not stated) | 3 | -5 | 1 | -3 | 4
COc1ccc(S(=O)(=O)Nc2cc3c(cc2N2CCOCC2)n(C)c(=O)n3C)cc1 | -1 | -3 | 0 | 2 | 0
CCOc1ccc(C2=CC(c3cc(Br)ccc3F)n3ncnc3N2)cc1Cl (configuration not stated) | 9 | -8 | 0 | -86* | -6
O=C(NCCc1ccccc1)C(=O)NCC1OCCCN1S(=O)(=O)c1cc(F)ccc1F (configuration not stated) | 2 | 1 | 1 | -15 | 0
CCOC(=O)c1cc(C(=O)OCC)c2ccccn2c1=O | 1 | -3 | 0 | -33* | -8
SMILES | D1 agonist | D1 potentiator | TRHR ag | D1 antagonist | TRHR PAM
Cc1ccc(C)c(S(=O)(=O)NCc2ccc(C(=O)N3CCN(C)CC3)cc2)c1 | 4 | -4 | 0 | -32* | 4
O=C(CSc1ccccc1C(=O)O)NC1CCCCCCC1 | 1 | -3 | 0 | -9 | -5
Cc1cccc(NS(=O)(=O)c2ccc(Cl)c(C(=O)Nc3ccccc3C)c2)c1 | 15 | 3 | 0 | -4 | 2
Cc1ccc(/C=C/C(=O)N2CCN(c3ncccn3)CC2)o1 | 2 | -5 | 0 | -43* | 0
COc1ccc(C2CCCN2C(=S)Nc2ccc(C)cc2C)cc1OC (configuration not stated) | 2 | -3 | -1 | -38* | -3
Cc1cc(/C=C2\C(=N)N3C(SCc4ccccc4)=NSC3=NC2=O)c(C)n1Cc1ccccc1 | 2 | 1 | 1 | 2 | -2
Cc1ccc(OCCOCCn2ccnc2)c(Br)c1 | 31* | -8 | -1 | -55* | 16
Cc1ccc(N(CC(=O)Nc2c(C)cccc2C)S(C)(=O)=O)cc1 | 0 | -3 | 0 | -9 | 0
CN1CCc2nc(NC(=O)c3cccc(S(=O)(=O)N4CCc5ccccc54)c3)sc2C1 | 5 | -6 | 0 | -10 | 0
O=C(CO)N/N=C/c1ccccc1F | 3 | 4 | 0 | 4 | -6
O=C(CCCc1ccccc1)Nc1ccnn1C1CCN(Cc2ccccc2)CC1 | 34* | -4 | 3 | -4 | -6
CCOC(=O)c1c(NC(=S)NNS(=O)(=O)c2ccc(Br)cc2)sc2c1CCCCC2 | 11 | -7 | 1 | -33* | -18
COc1ccc(-n2c(SCC(=O)NCC3CCCO3)nc3c([nH]c4ccccc43)c2=O)cc1 (configuration not stated) | 0 | -2 | -1 | -31* | 2
CC(C)(C)NC(=O)c1oc2ccccc2c1NC(=O)c1ccc(F)cc1 | 3 | 8 | 1 | 24 | -21
CCOc1ccc(NC(=O)C(=O)NCCc2csc(-c3ccc(F)cc3)n2)cc1 | 3 | 1 | 0 | -1 | 3
CNc1nc(NCc2ccccc2)c2ccccc2n1 | 34* | -8 | 2 | -37* | -14
COc1cccc(-c2nc(CS(=O)(=O)CC(=O)NCCc3ccccc3)c(C)o2)c1 | 15 | 0 | 0 | 3 | -2
CNC(=O)c1c[nH]c2ccc(S(=O)(=O)Nc3cccc(SC)c3)cc2c1=O | 3 | 2 | 1 | -86* | 3
Cc1ccc(NC(=O)c2nc(S(=O)(=O)Cc3ccc(F)cc3)ncc2Cl)cc1C | 4 | -3 | 2 | -37* | -15
CC(C)OC(=O)c1ccc(Cn2nnc3sc4c(c3c2=O)CCCC4)cc1 | 2 | -1 | 0 | 0 | -14
O=C(c1cccn1-c1nnc(N2CCCC2)s1)N1CCN(c2ccc(Cl)cc2)CC1 | 1 | -4 | -1 | 2 | -3
CCOc1ccccc1C(=O)NCC(=O)NNC(=O)c1cccc(S(=O)(=O)Nc2ccc(OC)cc2)c1 | 1 | -5 | 0 | -20 | 2
COc1ccc(C(=O)NCCC(=O)NCc2cc(=O)n(C)c(=O)n2C)cc1 | 1 | -4 | 1 | -51* | 3
Cc1ccc(CN2CCN(CC(=O)N/N=C/c3ccc(C)o3)CC2)cc1 | 3 | -2 | -1 | 20 | -2
CNc1ncnc2sc(-c3ccccc3)cc12 | 1 | -4 | -1 | -38* | -5
